# Records with an inconclusive call do not appear. Calls of active or inactive are those of the source. Calls come from the whole dose curve; as a rule, active = well fitted inhibition curve with a large enough effect; inconclusive = small, poorly fitted or top-dose-only effect; inactive = no such curve, though single readings can be large or run the other way.
# Biological target: Thyroid hormone receptor beta (Homo sapiens) (UniProt P10828)
# Assay: Concentration Response Confirmation Assay for Inhibitors of the Interaction of Thyroid Hormone Receptor and Steroid Receptor Coregulator 2
# Conditions: TRb LBD + Texas Red SRC2 peptide, fluorescence polarization, 5 h; series mostly up to 92.2 µM
# Excerpt: NIH Molecular Libraries Probe Production Network [MLPCN] NIH Chemical Genomics Center [NCGC] MLPCN Grant: DK058080 Assay Provider: R. Kip Guy, St. Jude Children's Research Hospital NCGC Assay Overview: Thyroid receptor (TR) regulates many homeostatic processes including basal metabolism, cardiovascular function, body weight, and lipid trafficking. TR modulators are potential therapeutics for obesity and hyperlipidemias but current thyroid analogs have undesirable side effects, particularly cardiac stimulation. To identify inhibitors that specifically prevent the interaction of TR with the steroid receptor coregulator 2 (SRC2), a fluorescence polarization assay was screened. This assay detects interaction of the ligand-binding domain of human TRb with a Texas Red labeled SRC2 peptide, corresponding to a 20 amino acid region of the nuclear receptor interaction domain (Arnold et al., 2006). Small molecule inhibitors that block the interaction of TR and SRC2 are detected by a decrease in fluorescence polarization. This assay is a confirmation assay for AID 1469. Arnold, L. A.; Estebanez-Perpina, E.; Togashi, M.; Shelat, A.; Ocasio, C. A.; McReynolds, A. C.; Nguyen, P.; Baxter, J. D.; Fletterick, R. J.; Webb, P.; Guy, R. K. A high-throughput screening method to identify small molecule inhibitors of thyroid hormone receptor coactivator binding. Sci STKE 2006, p 13.
# NCGC Assay Protocol Summary: For screening, 5 uL/well 0.6 uM TRb and 20 nM SRC2 Texas Red in protein buffer (20mM Tris hydrochloride, 100mM NaCl, 10% glycerol, 1mM EDTA, 0.01% NP-40, 1mM DTT, 1uM T3 and 5% DMSO) was dispensed into black solid 1536-well plates (Grenier) using a solenoid-based dispenser. […] The plates were read by an Envision (Perkin Elmer) to detect fluorescence polarization of SRC2 Texas Red (555 nm excitation and 632 nm emission). […] Keywords: NIH Roadmap, MLPCN, MLI, MLSMR, qHTS, NCGC, qHTS, thyroid hormone receptor, steroid receptor coactivator, fluorescence polarization
# Chain of Thyroid hormone receptor beta (Homo sapiens) (P10828 whole entry, looked up): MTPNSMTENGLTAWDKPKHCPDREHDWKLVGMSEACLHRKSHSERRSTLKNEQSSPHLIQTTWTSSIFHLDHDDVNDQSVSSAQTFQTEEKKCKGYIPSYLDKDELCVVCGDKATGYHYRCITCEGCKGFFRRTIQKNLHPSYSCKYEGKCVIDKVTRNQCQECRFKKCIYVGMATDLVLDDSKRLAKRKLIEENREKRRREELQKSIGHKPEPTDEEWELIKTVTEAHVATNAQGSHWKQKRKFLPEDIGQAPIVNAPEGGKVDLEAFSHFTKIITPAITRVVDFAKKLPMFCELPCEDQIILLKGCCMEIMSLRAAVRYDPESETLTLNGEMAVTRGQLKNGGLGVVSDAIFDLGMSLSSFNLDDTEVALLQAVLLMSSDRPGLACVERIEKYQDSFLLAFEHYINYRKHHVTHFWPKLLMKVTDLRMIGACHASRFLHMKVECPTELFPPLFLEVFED
row,SMILES,Potency
1,CCn1nc(-c2cccs2)nc2c(=O)n(C)c(=O)nc1-2,inactive
2,COP(=S)(OC)Oc1ccc([N+](=O)[O-])cc1,25.1 µM (active)
3,CN1CC[C@@]2(C)c3cc(O)ccc3N(C)C2O1 (stereo partly drawn),25.1 µM (active)
